Test results published in PubChem BioAssay.
The source made the active and inactive calls.

Assays:
[1] = small molecules captured by biotinylated probe aFSTL3 – biochemical, small-molecule microarray, fluorescence 635/667, stem cell growth factor project, primary screen (AID 1064); details: higher = more signal;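 note: measures binding of the biotinylated anti-FSTL3 antibody to printed compounds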
[2] = binders from COS7 lysate, DM2A8 probe, primary screen, torsin A project, cell lysate, small-molecule microarray, fluorescence 635/667 (AID 1065); details: higher = more signal, COS7 lysate expressing mutant human TOR1A
[3] = small molecules captured by biotinylated probe aFGF2 – biochemical, small-molecule microarray, fluorescence 635/667, stem cell growth factor project, primary screen (AID 1067); details: higher = more signal;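 note: measures binding of biotinylated aFGF2 protein to printed compounds on slides; z-score merges feature fluorescence and signal-to-noise across triplicate slides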
[4] = small molecules captured by biotinylated probe aFGF10 – biochemical, small-molecule microarray, fluorescence 635/667, stem cell growth factor project, primary screen (AID 1071); details: higher = more signal;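 note: score merges 667 nm spot intensity and signal to noise from triplicate slides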
[5] = target: Neurogenic locus notch homolog protein 2 (Homo sapiens) (UniProt Q04721); test: small molecules binding Notch2 protein – biochemical, small-molecule microarray, 635 nm fluorescence, stem cell growth factors, primary screen (AID 1073); details: higher = more signal
Chain of Neurogenic locus notch homolog protein 2 (Homo sapiens) (Q04721 whole entry, looked up, canonical isoform): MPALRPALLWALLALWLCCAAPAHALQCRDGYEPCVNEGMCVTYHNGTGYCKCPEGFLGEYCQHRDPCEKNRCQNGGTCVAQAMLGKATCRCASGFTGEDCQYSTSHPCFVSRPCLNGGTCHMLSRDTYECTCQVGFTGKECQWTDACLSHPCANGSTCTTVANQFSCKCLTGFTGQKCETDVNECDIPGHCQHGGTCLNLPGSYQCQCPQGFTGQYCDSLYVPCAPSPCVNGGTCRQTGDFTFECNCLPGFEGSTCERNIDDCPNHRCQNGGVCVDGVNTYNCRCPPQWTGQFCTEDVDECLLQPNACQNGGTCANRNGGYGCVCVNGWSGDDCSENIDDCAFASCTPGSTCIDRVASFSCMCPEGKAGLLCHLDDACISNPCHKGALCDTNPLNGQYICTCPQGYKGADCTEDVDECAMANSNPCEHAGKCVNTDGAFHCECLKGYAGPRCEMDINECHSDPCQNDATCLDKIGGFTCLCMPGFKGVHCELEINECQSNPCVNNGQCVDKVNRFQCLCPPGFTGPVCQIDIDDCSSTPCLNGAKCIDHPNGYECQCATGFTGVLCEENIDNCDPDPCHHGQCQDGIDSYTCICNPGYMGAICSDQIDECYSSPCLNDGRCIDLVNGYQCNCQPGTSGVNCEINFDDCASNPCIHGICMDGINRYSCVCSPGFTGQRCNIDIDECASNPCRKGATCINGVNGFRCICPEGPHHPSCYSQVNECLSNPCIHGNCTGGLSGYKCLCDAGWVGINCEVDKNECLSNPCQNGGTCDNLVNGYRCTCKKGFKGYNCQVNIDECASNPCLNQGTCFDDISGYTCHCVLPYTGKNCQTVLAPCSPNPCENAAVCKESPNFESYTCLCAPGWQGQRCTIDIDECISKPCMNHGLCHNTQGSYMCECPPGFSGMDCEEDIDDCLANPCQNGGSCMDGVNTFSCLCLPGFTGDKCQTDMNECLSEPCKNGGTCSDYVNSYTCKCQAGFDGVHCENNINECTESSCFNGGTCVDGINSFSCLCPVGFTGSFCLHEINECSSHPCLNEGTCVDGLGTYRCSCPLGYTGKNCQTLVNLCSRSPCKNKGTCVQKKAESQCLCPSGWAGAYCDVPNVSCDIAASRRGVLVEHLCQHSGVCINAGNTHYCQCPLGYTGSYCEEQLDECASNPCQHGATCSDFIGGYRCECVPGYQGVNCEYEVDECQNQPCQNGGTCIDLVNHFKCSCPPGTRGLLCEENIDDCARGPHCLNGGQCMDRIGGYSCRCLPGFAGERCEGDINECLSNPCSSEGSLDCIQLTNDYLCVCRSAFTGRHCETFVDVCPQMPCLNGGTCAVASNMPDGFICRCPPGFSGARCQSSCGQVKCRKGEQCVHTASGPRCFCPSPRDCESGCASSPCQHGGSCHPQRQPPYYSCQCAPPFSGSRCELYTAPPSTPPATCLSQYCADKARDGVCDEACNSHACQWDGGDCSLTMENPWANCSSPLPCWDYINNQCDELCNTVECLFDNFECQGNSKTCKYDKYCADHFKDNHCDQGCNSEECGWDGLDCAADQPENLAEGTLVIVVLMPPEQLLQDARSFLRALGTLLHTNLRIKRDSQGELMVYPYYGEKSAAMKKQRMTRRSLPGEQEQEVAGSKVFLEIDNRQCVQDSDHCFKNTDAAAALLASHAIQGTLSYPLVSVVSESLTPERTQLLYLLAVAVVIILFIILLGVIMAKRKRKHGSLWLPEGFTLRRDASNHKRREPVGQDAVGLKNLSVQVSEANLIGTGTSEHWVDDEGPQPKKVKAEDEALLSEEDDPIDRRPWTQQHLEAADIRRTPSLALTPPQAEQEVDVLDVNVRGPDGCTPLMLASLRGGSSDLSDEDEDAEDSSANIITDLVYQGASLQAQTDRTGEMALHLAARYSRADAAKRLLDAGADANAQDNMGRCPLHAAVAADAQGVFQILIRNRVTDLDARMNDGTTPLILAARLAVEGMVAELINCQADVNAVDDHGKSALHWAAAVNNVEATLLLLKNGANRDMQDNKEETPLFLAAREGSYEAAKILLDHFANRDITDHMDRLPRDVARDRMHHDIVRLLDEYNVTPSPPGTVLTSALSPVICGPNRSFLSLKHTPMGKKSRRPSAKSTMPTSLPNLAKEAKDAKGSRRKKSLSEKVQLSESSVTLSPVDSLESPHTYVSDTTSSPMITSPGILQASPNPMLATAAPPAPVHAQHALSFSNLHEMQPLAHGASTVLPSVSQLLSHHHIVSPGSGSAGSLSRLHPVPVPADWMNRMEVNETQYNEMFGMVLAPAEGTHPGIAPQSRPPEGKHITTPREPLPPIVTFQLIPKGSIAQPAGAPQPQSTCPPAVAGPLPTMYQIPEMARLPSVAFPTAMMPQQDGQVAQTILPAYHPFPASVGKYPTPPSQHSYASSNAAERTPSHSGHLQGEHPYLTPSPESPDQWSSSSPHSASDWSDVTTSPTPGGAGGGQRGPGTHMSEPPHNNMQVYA

[6] = target: Pro-neuregulin-1, membrane-bound isoform (Homo sapiens) (UniProt Q02297); test: small molecules binding neuregulin-1 protein – biochemical, small-molecule microarray, fluorescence 635/667, psychiatric disease protein project, primary screen (AID 1075); details: NRG1 binding, 635 nm fluorescence, higher = more signal;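 note: score combines 667 nm spot fluorescence with signal to noise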
Chain of Pro-neuregulin-1, membrane-bound isoform (Homo sapiens) (Q02297 whole entry, looked up, the tested form may be a part, canonical isoform): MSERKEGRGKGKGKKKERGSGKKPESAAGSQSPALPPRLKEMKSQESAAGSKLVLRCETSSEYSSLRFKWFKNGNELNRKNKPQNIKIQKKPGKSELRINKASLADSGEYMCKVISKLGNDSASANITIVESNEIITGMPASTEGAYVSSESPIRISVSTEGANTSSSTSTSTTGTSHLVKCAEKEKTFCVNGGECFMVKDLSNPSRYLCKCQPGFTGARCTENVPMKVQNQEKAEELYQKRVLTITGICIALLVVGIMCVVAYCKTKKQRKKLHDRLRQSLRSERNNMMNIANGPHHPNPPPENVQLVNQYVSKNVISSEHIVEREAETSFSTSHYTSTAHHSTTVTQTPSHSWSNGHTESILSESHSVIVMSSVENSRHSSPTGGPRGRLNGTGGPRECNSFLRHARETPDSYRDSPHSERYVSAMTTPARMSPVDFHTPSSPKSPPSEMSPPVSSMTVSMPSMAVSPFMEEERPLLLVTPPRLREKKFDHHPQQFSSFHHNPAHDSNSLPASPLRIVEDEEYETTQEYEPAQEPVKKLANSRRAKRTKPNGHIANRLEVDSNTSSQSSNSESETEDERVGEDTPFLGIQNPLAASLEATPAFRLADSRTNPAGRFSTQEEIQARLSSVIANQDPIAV

[7] = system: Neuregulin-1 EGF-like domain; test: small molecules binding NRG1 EGF domain – biochemical, small-molecule microarray, 635 nm fluorescence, primary screen (AID 1081); details: higher = more signal;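 note: binding of the protein to compounds printed on small-molecule microarray slides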
[8] = FRG1 expression reporter modulators in myotubes – cell-based, C2C12 myotubes, firefly/Renilla luciferase, luminescence, FRG1 inhibition for FSHD, primary screen (AID 1084); details: FRG1 promoter luciferase, higher = more signal, called active from +8 up or from −8 down
[9] = small molecules captured by biotinylated probe aFST – biochemical, small-molecule microarray, fluorescence 635/667, stem cell growth factor project, primary screen (AID 1086); details: higher = more signal;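 note: score merges 667 nm fluorescence with signal-to-noise of each printed compound spot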
[10] = binders of probe aHhip on microarray, primary screen, stem cell growth factor project, biochemical, small-molecule microarray, fluorescence 635/667 (AID 1087); details: higher = more signal;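 note: score merges spot fluorescence at 667nm with spot signal to noise ratio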

Structure (SMILES)	composite z-score [1]	composite z-score [2]	composite z-score [3]	composite z-score [4]	composite z-score [5]	composite z-score [6]	composite z-score [7]	z-score [8]	composite z-score [9]	composite z-score [10]
CCN1C(C)=C(C(=O)OC)[C@@H](c2ccccc2)N2C(=O)[C@](O)(C(=O)OC)[C@@H](c3ccccc3)C(C(C)=O)=C12	-0.0393	-0.0183	-0.0621	0.391	0.991	-0.485	0.913	-1.88 (inactive)	0.283	-0.262
CCOC(=O)C[C@H]1[C@H](OC(=O)c2ccccc2-c2ccccc2)[C@@H](NC(=O)C2CCCCC2)c2cc(OCCCO)ccc2N1C(=O)c1ccccc1	-0.43	0.0236	-0.041	0.687	0.797	0.0516	0.652	0.404 (inactive)	0.0322	-0.0047
Cc1ccc([C@@H]2CC=C(C(=O)O)[C@H](c3ccccc3)N2S(=O)(=O)c2ccc(C)cc2)cc1	0.65	0.436	0.358	1.02	1.49	1.82	1.35	-3.57 (inactive)	0.549	0.0623
COCCOC(=O)N1C(=O)[C@@]2(c3cc(C#CCNC(N)=O)ccc31)[C@H](c1ccccc1OCCO)N1[C@H](c3ccccc3)[C@H](c3ccccc3)OC(=O)[C@H]1[C@@H]2C(=O)NC[C@H](O)c1ccccc1	-0.342	1.27	-0.0083	0.658	0.472	1.54	1.21	-0.163 (inactive)	0.512	-0.0672
CSCC[C@@H]1NC(=O)CC=C[C@@H](C)COC(=O)[C@H](CCSC)NC(=O)CC=C[C@@H](C)COC1=O	-0.678	1.31	-0.127	0.0086	-0.121	-0.283	-0.26	-0.889 (inactive)	-0.15	0.0578
COCCOC(=O)N1C(=O)[C@@]2(c3cc(C#CCNC(N)=O)ccc31)[C@H](c1ccc(OCCO)cc1)N1[C@H](c3ccccc3)[C@H](c3ccccc3)OC(=O)[C@H]1[C@@H]2C(=O)Nc1nc2ccccc2s1	1.02	0.208	-0.0399	0.371	-0.97	0.396	-0.757	3.98 (inactive)	0.98	0.136
CO[C@H]1COC(=O)[C@@H](C)COC(=O)[C@H](Cc2ccccc2)NC(=O)CC=C[C@H]1C	-0.678	0.995	-0.107	0.131	-0.26	-0.323	-0.703	-0.117 (inactive)	0.267	0.0216
CO[C@@H]1COC(=O)CC=C[C@H](C)COC(=O)[C@H](Cc2ccccc2)NC(=O)CC=C[C@H]1C	-1.68	1.69	-0.265	-0.416	-1.04	-0.409	0.517	-0.533 (inactive)	-0.515	-0.179
COCCOC(=O)N1C(=O)[C@@]2(c3cc(C#CCNC(N)=O)ccc31)[C@H](c1ccc(OCCO)cc1)N1[C@H](c3ccccc3)[C@H](c3ccccc3)OC(=O)[C@H]1[C@@H]2C(=O)N1CCCCCCC1	2.75	0.0698	0.128	0.209	0.315	-0.0446	-0.116	-0.271 (inactive)	1.46	0.167
C=CCC(OC(C)=O)[C@@H]1[C@@H](N(Cc2ccc(-c3ccccc3)cc2)C(=O)c2ccc(-c3ccccc3)cc2)c2cc(OCCCO)ccc2N1C(=O)Cc1ccc(OC)cc1 (stereo not given in full)	-0.28	0.354	-0.0676	0.27	-0.142	0.0866	-0.261	0.826 (inactive)	0.391	-0.189
C=CCC(OC(C)=O)[C@@H]1[C@@H](N(Cc2ccc(-c3cccc(C(F)(F)F)c3)o2)C(=O)Cc2ccc(F)cc2)c2cc(OCCCO)ccc2N1C(=O)c1ccc(-c2ccccc2)cc1 (stereo not given in full)	0.142	-0.0983	-0.129	-0.556	-0.606	-0.0704	-0.387	-0.245 (inactive)	0.0417	-0.236
O=C(CS)NCCCCCCNC(=O)[C@@H]1C[C@@H]2C(=O)N[C@@H](Cc3ccccc3)C(=O)N2[C@@H]1c1ccc(O)cc1	0.0737	1.09	-0.083	0.922	0.412	1.23	1.41	1.21 (inactive)	0.245	0.0373
NC(=O)[C@H]1[C@@H]2C(=O)O[C@@H](c3ccccc3)[C@@H](c3ccccc3)N2[C@@H](c2ccc(O)cc2)[C@]12C(=O)Nc1ccc(C#CCCO)cc12	0.545	-0.831	-0.12	-0.861	-0.982	-0.0709	1.12	-0.89 (inactive)	-0.605	-0.251
CCN1C(C)=C(C(=O)OC)[C@@H](c2ccccc2)N2C(=O)[C@@]3(C(=O)OC)O[C@@]12[C@@H]1C(=O)CCC[C@@H]13	-0.65	0.33	-0.178	0.234	-0.334	-0.307	0.545	-0.765 (inactive)	-0.183	0.351
C=C(CCCC)/C(=C/C[C@@H](OC(=O)c1ccncc1)c1ccc(CO)o1)c1cnc2ccccc2c1	-0.297	0.702	0.0263	1.08	1.59	0.786	0.743	-0.452 (inactive)	0.972	0.224
O=C1O[C@@H](c2ccccc2)[C@@H](c2ccccc2)N2[C@@H](c3ccccc3OCCO)[C@]3(C(=O)Nc4ccc(C#CC5=CCCCC5)cc43)[C@@H](C(=O)O)[C@H]12	0.294	0.416	0.0248	0.627	1.44	0.391	1.1	-1.6 (inactive)	0.415	-0.226

Structure (SMILES)	composite z-score [1]	composite z-score [2]	composite z-score [3]	composite z-score [4]	composite z-score [5]	composite z-score [6]	composite z-score [7]	z-score [8]	composite z-score [9]	composite z-score [10]
C=C(CCCC)/C(=C/C[C@@H](OC(=O)c1ccncc1)c1cccc(OCCO)c1)c1cc(C(=O)OC)ccc1OC	-0.0606	0.522	0.0211	0.291	0.535	1.38	1.26	9.67 (active)	0.223	0.0722
O=C1O[C@@H](c2ccccc2)[C@@H](c2ccccc2)N2[C@@H](c3ccc(O)cc3)[C@]3(C(=O)Nc4ccc(C#CC5(O)CCCCCC5)cc43)[C@@H](C(=O)Nc3nc4ccccc4s3)[C@H]12	-0.128	0.91	0.0759	0.814	1.49	1.16	0.994	-0.253 (inactive)	1.12	1.71
O=C(N1CCCCC1)[C@@]1(CCS(=O)(=O)c2ccccc2)N=C(c2ccc(OCCCO)cc2)O[C@H]1c1ccccc1	0.151	0.529	0.236	0.685	1.4	0.0933	1.23	-0.144 (inactive)	1.51	-0.0645
C[C@@H]1NC(=O)CC=C[C@@H](C)[C@@H]2C=C[C@H](O)[C@@H](COC(=O)[C@H](C)NC(=O)CC=C[C@@H](C)[C@@H]3C=C[C@H](O)[C@@H](COC1=O)O3)O2	-0.703	0.0339	-0.0511	0.216	0.0211	-0.428	-0.247	0.587 (inactive)	0.229	-0.0994
CO[C@H]1COC(=O)[C@H](Cc2ccccc2)NC(=O)CC=C[C@@H](C)[C@H](OC)COC(=O)CC=C[C@@H]1C	-0.453	0.421	-0.0643	0.324	-0.156	0.131	0.316	-0.244 (inactive)	0.244	-0.504
COCCOC(=O)N1C(=O)[C@@]2(c3cc(C#CCC(C(=O)OC)C(=O)OC)ccc31)[C@H](c1ccccc1OCCO)N1[C@H](c3ccccc3)[C@H](c3ccccc3)OC(=O)[C@H]1[C@@H]2C(=O)N1CCCCCCC1	3.6	0.618	0.486	0.388	0.966	0.889	1.33	-0.0751 (inactive)	2.9	2.32
C[C@@H]1NC(=O)[C@H](Cc2ccccc2)NC(=O)[C@@]23C(=O)N[C@@H](Cc4ccccc4)C2[C@H](C)[C@@]2(C)O[C@H]2C3/C=C/C/C=C\CNC1=O (stereo not given in full)	-0.191	-0.0483	-0.111	0.0009	-0.315	-0.318	-0.603	-0.225 (inactive)	-0.784	0.122
O=C(NCc1ccccc1)[C@@]1(CCS(=O)(=O)c2ccccc2)COC(c2ccc(OCCCO)cc2)=N1	0.971	0.985	0.0025	0.382	1.17	2.16	1.18	-4.58 (inactive)	0.662	-0.15
COc1ccc(C(=O)Nc2ccc(CN3C(=O)[C@]4(O[C@H](CCn5cc(CCO)nn5)[C@@H]([Si](C)(C)c5ccc(OC)cc5)[C@@H]4C)c4ccccc43)cc2)cc1	0.263	0.259	0.0331	1.05	1.46	0.485	1.09	-3.72 (inactive)	-0.177	-0.0645
C=CCc1cccc([C@H]2N[C@H](C(=O)O)CC[C@@H]2C)c1	-0.746	0.604	-0.221	0.502	-0.441	-0.0316	0.519	-0.204 (inactive)	-0.099	0.122
C=CC(=O)O[C@@H](Cc1ccccc1)[C@H]1C2C=CCCC=C2CN1Cc1cccc(Cl)c1 (stereo not given in full)	0.32	-0.32	-0.123	-0.682	-0.657	-0.518	-1.2	-1.44 (inactive)	-0.254	0.176
C=CCN1C(=O)[C@]2(O[C@H](CCn3cc(CCO)nn3)[C@@H]([Si](C)(C)c3ccc(OC)cc3)[C@@H]2C)c2cc(NC(=O)c3ccc(OC)cc3)ccc21	0.615	0.473	0.0051	-0.0488	0.48	0.439	0.974	-2.48 (inactive)	0.479	0.176
C[C@H]1COC(=O)[C@@H]2CCCN2C(=O)[C@@H](C)COC(=O)[C@@H]2CCCN2C1=O	-0.295	0.491	-0.163	0.0646	0.415	-0.567	-0.436	-3.16 (inactive)	-0.041	-0.134
O=C/C=C/c1ccc(/C=C/c2ccccc2)cc1	1.02	0.107	-0.105	-0.324	-0.429	-0.422	-0.34	3.71 (inactive)	0.204	0.154
CCCCO[C@H]1C[C@H]2C(Br)=C[C@@]1(CO)C(=O)[C@]21CO1	-0.599	0.407	-0.0785	-0.367	-0.0029	-0.534	-0.802	0.715 (inactive)	0.162	-0.156
CC(=O)NCCCC[C@@H]1NC(=O)[C@H]2C[C@@H](C(=O)NCCCCCCN(C)C)[C@@H](c3ccc(O)cc3)N2C1=O	-0.463	1.68	-0.0876	0.785	0.269	1.43	1.48	4.59 (inactive)	0.31	0.0401
